# GLS inhibitor: glutaminase GLS (human) inhibition; O94925; GLS enzymatic activity, qHTS titration; Potency, µM (highest dose often 45.5 µM), inactives show top-dose activity change, negative = inhibition, actives largely listed as inhibitors; hit rate 0.21% among 410,000; also: potency is read from the fitted curve at half-maximal effect; % is scaled to controls: 0 for no effect and ±100 for the full control effect
# Target sequence (O94925 whole entry, looked up): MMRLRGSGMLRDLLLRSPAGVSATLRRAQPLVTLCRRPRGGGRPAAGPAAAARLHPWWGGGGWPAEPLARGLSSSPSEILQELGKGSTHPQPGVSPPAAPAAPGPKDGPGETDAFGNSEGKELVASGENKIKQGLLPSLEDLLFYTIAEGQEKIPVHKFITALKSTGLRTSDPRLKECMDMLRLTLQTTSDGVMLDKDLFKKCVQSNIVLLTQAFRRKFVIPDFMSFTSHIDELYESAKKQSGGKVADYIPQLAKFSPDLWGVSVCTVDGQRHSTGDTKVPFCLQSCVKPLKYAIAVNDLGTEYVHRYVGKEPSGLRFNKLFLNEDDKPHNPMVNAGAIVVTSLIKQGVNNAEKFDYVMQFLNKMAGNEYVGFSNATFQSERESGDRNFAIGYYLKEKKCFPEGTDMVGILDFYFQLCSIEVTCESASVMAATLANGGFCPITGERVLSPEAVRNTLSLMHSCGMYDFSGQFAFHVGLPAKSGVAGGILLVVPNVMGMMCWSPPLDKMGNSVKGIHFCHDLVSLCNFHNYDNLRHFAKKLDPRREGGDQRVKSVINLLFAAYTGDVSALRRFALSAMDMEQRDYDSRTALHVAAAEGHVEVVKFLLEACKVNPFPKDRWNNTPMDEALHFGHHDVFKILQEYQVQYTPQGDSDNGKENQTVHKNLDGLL
#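 Human kidney-isoform GLS in 45 mM KH2PO4 pH 8.2, 0.02% Tween-20, with compound, started with 1mM L-Glutamine (added stock). Glutamate oxidase/HRP/Amplex red coupled fluorescence read at start and after 30 min at RT.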
# MmCpn inh: M. maripaludis TRiC chaperonin inhibition. purified Mm-Cpn ATPase, ADP Transcreener TR-FRET. Potency, µM (doses to about 76.9 µM), for the others: at the highest dose activity, negative = inhibition, hits mostly inhibitors. hit rate 0.031% among 330,000. AID 504842; also: potency is read from the fitted curve at half-maximal effect; % is scaled to controls: 0 for no effect and ±100 for the full control effect; nearly all actives have a fitted effect of over 80% in size
#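 Purified archaeal Mm-CPN (25nM final) preincubated 10 min at 37degC with compound, then 10uM ATP for 30 min at 37degC; ADP measured by HTRF Transcreener TR-FRET; buffer 30 mM TRIS pH 7.4, 100mM KCl, 5mM MgCl2, 1mM DTT.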
# CCT chaperon mod: modulators of cytosolic chaperonin (CCT/TRiC) activity | activity change, % (test concentration not listed), hits read low | hit rate 0.3% among 360,000 | AID 651819 | purified chaperonin ATPase assay, HTRF ADP detection, 30 min; in the data active = activity change below about -30%; also: % is scaled to controls: 0 for no effect and ±100 for the full control effect
#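 ATPase activity: ADP formed was measured by HTRF Transcreener (665/615 nm ratio) after 30 min at 37 deg C with 10 uM ATP. Compounds screened at one 76 uM concentration against 40 or 20 nM TRiC in Tris pH 7.4/KCl/MgCl2/DTT buffer.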
# pAkt inh: Akt phosphorylation inhibition; Neuro2A IGF-stimulated pAkt S473 HTRF, 20 min; stronger effect = lower value; activity change, % for hits at 50 µM; hit rate 0.32% among 360,000; AID 651550; in the data active = activity change below about -80%; inconclusive = mostly about -51% to -80%; also: % is scaled to controls: 0 for no effect and ±100 for the full control effect
#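 Single-point screen (50 µM final compound) in Neuro2A cells stimulated 20 min with 6 nM IGF at 37 deg C. After lysis, Ser473-phosphorylated Akt read by HTRF (ex 330 nm, em 615/665 nm) as the 665/615 ratio.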
# GRP78 ERSR act: ER stress response induction in glioma. hit rate 0.02% among 420,000. U87-MG GRP78 promoter luciferase reporter, 16 h. Potency, µM, for the others: top-dose activation, usual class: activators; also: potency is read from the fitted curve at half-maximal effect; series mostly up to about 76 µM; % of control where 0% means no effect; nearly all actives have a fitted effect of over 35% in size
#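 Stably transfected U87-MG glioma cells carrying a GRP78-based luciferase sensor; 16 h compound incubation. Luminescence end-point read 10 min after Bright-Glo addition at room temperature.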
# IDH1 R132H inh: inhibitors of human mutant IDH1 R132H; O75874; IDH1-R132H enzyme, NADPH consumption, diaphorase/resazurin fluorescence; Potency, µM (top dose mostly 76.6 µM), for the others: at the highest dose activity change, negative = inhibition, actives largely listed as inhibitors; hit rate 0.093% among 390,000; AID 602179; also: potency is read from the fitted curve at half-maximal effect; % is scaled to controls: 0 for no effect and ±100 for the full control effect; nearly all actives have a fitted effect of over 65% in size
#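 IDH1-R132H (0.5 ug/mL) preincubated 30 min with compound, then NADPH (0.016 mM) and alpha-KG (2 mM) added; 80 min at RT, pH 7.5. Remaining NADPH coupled via diaphorase/resazurin to fluorescence (540/590 nm); concentration-response curves normalized to no-enzyme control.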
# * hit, by the source's call; i = inactive; ? = inconclusive; nt = not tested or not shown. This is a sample that favours compounds with a hit; in the whole collection about 0.85% have one here. Unless noted, calls follow the shape of the dose curve; as a rule, active = well fitted curve in the direction sought with a large enough effect; inconclusive = small, poorly fitted or top-dose-only effect, or another doubt; inactive = no such curve, though single readings can be large; an effect the other way counts as inactive or inconclusive.
SMILES,GLS inhibitor,MmCpn inh,CCT chaperon mod,pAkt inh,GRP78 ERSR act,IDH1 R132H inh
COc1ccc(CCNC(=O)C2CCN(S(=O)(=O)N3CCC4(CC3)OCCO4)CC2)cc1OC,-1%,1%,2,i,-4%,-2%
O=C1CCCC2=C1C(c1cccs1)Nc1ccc3ncccc3c12 (configuration not stated),1%,0%,1,i,-4%,4%
Cc1c(C(=O)NCc2cccc(F)c2)sc2ncnc(NCC3CCCO3)c12 (configuration not stated),nt,nt,nt,nt,-3%,nt
Nc1ccc(N2CCCCC2)c2nonc12,14%,-5%,0,i,9%,23%
O=C(COC(=O)/C=C/c1cccc(Br)c1)NCc1ccco1,1%,0%,-4,i,-3%,4%
CNc1c(NS(=O)(=O)c2ccc(OC)c(Cl)c2)c(=O)oc2ccccc12,19%,5%,-63*,i,-10%,-11%
Cc1ccc(NC(=O)CSc2nc3ccc(Nc4nc(N5CCOCC5)nc(N5CCOCC5)n4)cc3s2)cc1,-2%,-1%,0,i,-7%,-2%
Cn1c(C(=O)N2CCOCC2)cnc1Sc1ncc(C(F)(F)F)cc1Cl,4%,-1%,2,-114%*,-4%,-1%
CCCC(=O)NCCc1nc2ccccc2n1C,-7%,-1%,-2,-124%*,-5%,-1%
C/C(=N\Nc1cccc(C(=O)O)c1)c1cc2ccccc2o1,?,2%,1,i,0%,17%
Cc1ccccc1NC(=S)c1ccc2ccccc2n1,12%,-5%,0,i,-1%,9%
CCCOC(=O)c1ccc(OCC(O)CN2CCN(C(=O)c3ccccc3)CC2)cc1 (configuration not stated),-1%,-7%,-3,-128%*,-2%,3%
CCCn1c(NC(=O)c2ccc(F)cc2)nc2ccccc21,3%,-6%,-7,i,-2%,11%
COCCN1CCN(C(=O)c2cnn(-c3ncc4c(n3)-c3ccc(OC)cc3CC4)c2C2CC2)CC1,nt,nt,nt,nt,2%,nt
Cc1cc(C(=O)CSc2nc3ccccc3c(=O)n2C)c(C)n1Cc1ccc2c(c1)OCO2,-1%,-14%,-1,-109%*,-4%,-2%
O=C(O)CCCC(=O)Nc1nc(-c2ccc(F)cc2)cs1,-4%,-1%,3,-115%*,-6%,7%
CCC(C)(C)NC(=O)CN(C(=O)c1ccc(N2CCCC2)nc1)c1ccc(F)cc1,2%,0%,0,i,-3%,-4%
Cc1ccc2c(c1)S(=O)(=O)c1ccc3ccccc3c1N2,6%,nt,-37*,i,-3%,9%
CCOc1ccc(C2NC(=O)c3n[nH]c(C)c32)cc1 (configuration not stated),0%,0%,-4,i,-2%,-4%
Cc1ccc(C)c(N(C)C(=O)c2ccc3c(=O)n4c(nc3c2)CCCCC4)c1,1%,1%,-72*,nt,-5%,2%
CN1CCCN(C(=O)[C@@H]2C[C@@H](Sc3nc4ccccc4[nH]3)CN2Cc2ccc(OC(F)(F)F)cc2)CC1,nt,nt,nt,nt,-2%,nt
Cc1ccccc1C1(CC(=O)N2CC3CC4CC(C3)CC2C4)CC(=O)N(Cc2cccnc2)C1=O (configuration not stated),nt,nt,nt,nt,-3%,nt
O=C1Cc2cccc(=O)c(O)c2C(=O)O1,4µM*,nt,0,i,-6%,-1%
O=C(/C=C/c1ccccc1)CC(O)(c1ccccc1)C(F)(F)F (configuration not stated),5%,0%,0,i,?,9%
CC(C)(O)C#Cc1ccc(C(=O)NCCN2Cc3ccccc3OC(c3ccccc3F)C2)o1 (configuration not stated),nt,nt,nt,nt,-4%,nt
SMILES,GLS inhibitor,MmCpn inh,CCT chaperon mod,pAkt inh,GRP78 ERSR act,IDH1 R132H inh
O=C(Nc1ccccc1)c1cccnc1NCCc1ccccc1,-7%,1%,-91*,i,3%,-4%
COc1ccc(-c2ccc3c(c2)C2CC3CCN2)cc1 (configuration not stated),16µM*,nt,1,i,0%,-3%
CCN(CC)S(=O)(=O)c1cccc(-c2nnc(SCc3nnc(-c4ccccc4)o3)n2C)c1,9%,-6%,-1,-99%*,-5%,9%
Cn1c(=O)c2ccccc2n2c(=S)[nH]nc12,10µM*,-6%,1,i,6%,3%
CCN(C(=O)COC(=O)c1cccnc1)c1cccc2ccccc12,-2%,-1%,-50*,i,-5%,-13%
COc1ccc2cc(CNc3ccc(C)cc3)c(=O)n(CC(=O)Nc3ccc(C)cc3Cl)c2c1,13µM*,nt,nt,nt,-4%,-2%
O=C(COc1ccc(C(=S)N2CCOCC2)cc1)N1CCCC1,-8%,2%,0,-124%*,1%,-2%
COc1cccc(OC)c1C(=O)Nc1ccc2c(c1)Cc1ccccc1-2,-11%,-22%,-1,i,5%,12%
CCn1nc(C)c(CN2CCC3(CCC(CNC(=O)c4ccccc4)O3)CC2)c1C (configuration not stated),nt,nt,nt,nt,-4%,nt
FC(F)(F)c1cccc(-c2ccn3ncnc3n2)c1,-1%,2%,-56*,i,-6%,1%
CCCCCCCCCC[n+]1ccc(/C=C/c2c(C)[nH]c3ccccc23)cc1,nt,nt,nt,nt,-12%,nt
CCCCCCN1CCN(C2CN(Cc3cn(Cc4ccccc4)nn3)S(=O)(=O)C2)CC1 (configuration not stated),8%,nt,-32*,i,nt,nt
CCOCC(=O)Nc1ccc(C)c(Cl)c1,1%,-8%,0,-129%*,6%,0%
O=C1CCSC2(C(=O)N(Cc3ccc(F)cc3)c3ccccc32)N1c1ccccc1 (configuration not stated),-2%,nt,nt,nt,0%,?
Cc1ccc(C(=O)NC2CCN(CC(=O)Nc3ccccc3Cl)CC2)cc1,-6%,1%,-37*,i,0%,6%
CCOC(=O)c1sc(=NC(=O)c2ccc(C)c(C)c2)n(C)c1C,13%,2%,0,i,12%,-9%
CS(=O)(=O)N(CC(=O)NCCSC1CCCCC1)c1ccccc1,1%,?,-33*,i,-4%,5%
CCOC(=O)c1nnc(-c2ccccc2)nc1Oc1ccc(Cl)cc1,-4%,-2%,1,-119%*,-7%,6%
Cc1cccc(C(=O)N[C@H]2CC[C@@H](n3cc(C(=O)N4CCCC4)nn3)CC2)c1,nt,nt,nt,nt,-6%,nt
COC(=O)[C@@H]1CCCN1Cc1ccc2c(c1)CN(Cc1ccc3c(c1)CCO3)CCO2,nt,nt,nt,nt,-2%,nt

# Screens (PubChem BioAssay)
